In assay [1] the target is DNA repair nuclease/redox regulator APEX1 (Homo sapiens) (UniProt P27695). Description: qHTS Validation Assay for Inhibitors of the Human Apurinic/apyrimidinic Endonuclease 1 (APE1) (AID 1705;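 also: TAMRA fluorescence gain over two minutes as APE1 cuts a quenched THF abasic duplex; series mostly up to about 57 µM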). In outline:
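Endonuclease activity of human APE1 is followed as dequenching when the enzyme incises a tetrahydrofuran abasic site in a short duplex labelled 5'-TAMRA/3'-BHQ-2 (50 nM final), after 15 min enzyme–compound preincubation at room temperature.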
For orientation: Quantitative high-throughput screening tests each substance at several concentrations.

A short description of assay [2]: Counterscreen for APE1 Inhibitors: Fluorescent Dye Displacement Validation Assay (AID 1707). In outline: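 Endpoint fluorescence read at 480 nm excitation / 540 nm emission; DNA-binding compounds lower signal by displacing 250 nM Thiazole Orange from 50 nM dsDNA containing a tetrahydrofuran abasic site, Tris-HCl pH7.5 buffer with NaCl and MgCl2.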
(The purpose of a counterscreen is to sort out artefacts and off-target activity.)

Assay [3] deals with Endonuclease 4 (Escherichia coli (strain K12)) (UniProt P0A6C1). Description: Counterscreen for APE1 Inhibitors: qHTS Validation Assay for Inhibitors of Endonuclease IV (AID 1708). In short, it runs like this: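 Conditions: 2 nM enzyme, 50 nM TAMRA/BHQ-2 substrate, pH 7.5 Tris buffer with 2 mM MgCl2, RT. Compound preincubation 15 min; readout three fluorescence reads 60 s apart, third-minus-first.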

Assay [4] in a line: qHTS for differential inhibitors of proliferation of Plasmodium falciparum line 7G8 (AID 1815).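 Also: parasite growth measured after three days of incubation.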 Also: potency is read from the fitted curve at half-maximal effect.
The nature of assay [5]: qHTS for differential inhibitors of proliferation of Plasmodium falciparum line GB4 (AID 1816).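 Also: parasite growth measured after 72 h incubation.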 Also: potency is read from the fitted curve at half-maximal effect. Particulars: Potency: Plasmodium falciparum GB4 proliferation inhibition.
A short description of assay [6]: qHTS for differential inhibitors of proliferation of Plasmodium falciparum line Dd2 (AID 1882). Also: nearly all actives have a fitted effect of over 65% in size. Also: potency is read from the fitted curve at half-maximal effect. Particulars: Potency: Plasmodium falciparum Dd2 proliferation inhibition. In short, it runs like this: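 SYBR Green DNA fluorescence (ex 485, em 535 nm) after overnight lysis quantifies parasite growth; compound exposure lasted 72 h at 37 C on infected red cells at 2.5% hematocrit, 0.3% parasitemia (final). Artemisinin 0.29 uM and vehicle wells define normalization.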

Assay [7] is described as follows: qHTS for differential inhibitors of proliferation of Plasmodium falciparum line W2 (AID 1883).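 Also: parasites grown with compound for 72 h before lysis and staining.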 Also: potency is read from the fitted curve at half-maximal effect. Particulars: Potency: Plasmodium falciparum W2 proliferation inhibition.
Assay [8] can be described thus: qHTS Assay for Modulators of Human Peripheral Myelin Protein 22 (PMP22) Expression/Activity (AID 1967; active = well fitted curve in the direction sought with a large enough effect in the signal ratio; the % refers to the signal ratio). In outline:
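Quantitative HTS in a mouse Schwann cell line expressing dual click beetle luciferases: Pmp22 promoter (green) and control EF-alpha promoter (red). After 24h treatment, corrected green/red signal ratio gave %Activity relative to untreated cells.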

Assay [9] addresses Ferritin light chain (Equus caballus) (UniProt P02791). In words: qHTS Validation Assay for Identification of Novel General Anesthetics (AID 2323). Also: series mostly up to about 77 µM. In outline:
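Apoferritin from horse spleen (10 uM) was mixed with 1-aminoanthracene at 50% saturation in PBS, then compounds were added. After 10 min at room temperature, fluorescence was read (ex 380 nm, em 535 nm) and normalized to free-probe and complex controls.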

In assay [10] the target is ATP-dependent DNA helicase Q1 (Homo sapiens) (UniProt P46063). Description: qHTS Validation Assay for Inhibitors of RecQ-Like Dna Helicase 1 (RECQ1) (AID 2353). In outline: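 RECQ1T1 50 nM; forked duplex (20 bp + 30-nt ss tails) 200 nM, ATP 2 mM final; pH 8.0, 2 mM MgCl2, 2.5 ug/ml poly(dI-dC); 15 min compound preincubation; discontinuous kinetic read over 2 h at RT.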

Assay [11] in a line: Cytometric Cell-Based qHTS for Inhibitors of the mTORC1 Signaling Pathway in MEF (Tsc2-/-, p53-/-) Cells (AID 2660).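 Also: Tsc2 and p53 null MEFs carrying empty vector with compound for 24 h; percent of cells above a phospho-rpS6 to PI ratio cutoff in each well; series mostly up to about 38 µM.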 In outline:
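Cells are plated, treated with compound for 24 hrs at 37 degree Celsius, then fixed, blocked and immunostained for phospho-rpS6 Ser235/236. Propidium iodide counterstain follows. Per-well % positive cells is derived from the PI-normalized phospho-S6 signal.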

Assay [12] in a line: High Content Imaging Cell-Based qHTS for Inhibitors of the mTORC1 Signaling Pathway in MEF (Tsc2-/-, p53-/-) Cells (AID 2666).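 Also: percent of cells scored positive for phospho-rpS6 Ser235/236 immunostaining by imaging.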 Also: potency is read from the fitted curve at half-maximal effect. In outline:
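MEF Tsc2-/- p53-/- (empty vector), DMEM/10% FBS; cpd 24 h 37 °C; PFA fix, Alexa-488 p-rpS6 S235/236 Ab, Hoechst; imaged; rapamycin-defined inhibition; % positive cells/well.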

Assay [13] in a line: qHTS Assay for Identification of Small Molecule Inducers of Hypoxia Response (AID 2120; active = well fitted curve in the direction sought with a large enough effect in the signal ratio, with a control signal flat, not every such curve was filed as active; the % refers to the signal ratio). In outline:
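Reporter induction read as the CCF4 blue/green (460nm/530nm) emission ratio after 2.5 h dye loading at room temperature. ME-180 HRE-beta-lactamase cells received titrated compounds for 17 h at 37 degrees Celsius; AC50 values derived.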

Assay [14] in a line: qHTS for differential inhibitors of proliferation of Plasmodium falciparum line 3D7 (AID 1876). Also: potency is read from the fitted curve at half-maximal effect.
Assay [15] in a line: qHTS for differential inhibitors of proliferation of Plasmodium falciparum line D10 (AID 1877).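 Also: parasites grown with compound for 72 h before DNA staining.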 Also: potency is read from the fitted curve at half-maximal effect.
The nature of assay [16]: qHTS for differential inhibitors of proliferation of Plasmodium falciparum line HB3 (AID 1886).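 Also: parasites grown with compound for 72 h before SYBR Green readout.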 Also: potency is read from the fitted curve at half-maximal effect. Particulars: Potency: Plasmodium falciparum HB3 proliferation inhibition.
For assay [17], the target named is RecQ-like DNA helicase BLM (Homo sapiens) (UniProt P54132). Description: qHTS Validation Assay for Inhibitors of Bloom's syndrome helicase (BLM) (AID 2364). In short, it runs like this: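 50 nM BLM preincubated 15 min at room temperature with compound in pH 8.0 Tris buffer containing 2.5 ug/ml poly(dI-dC); started with 200 nM TAMRA/BHQ-2 forked duplex and 2 mM ATP (final). Unwinding read as TAMRA fluorescence increase, two reads 2 h apart.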

The structures appear in SMILES notation. Records with an inconclusive call do not appear. Calls of active or inactive are those of the source. Unless noted, calls follow the shape of the dose curve; as a rule, active = well fitted curve in the direction sought with a large enough effect; inconclusive = small, poorly fitted or top-dose-only effect, or another doubt; inactive = no such curve, though single readings can be large; an effect the other way counts as inactive or inconclusive.

This note sets out measurements from PubChem BioAssay (NCATS).

ATP-dependent DNA helicase Q1 (Homo sapiens), sequence (P46063 whole entry, looked up): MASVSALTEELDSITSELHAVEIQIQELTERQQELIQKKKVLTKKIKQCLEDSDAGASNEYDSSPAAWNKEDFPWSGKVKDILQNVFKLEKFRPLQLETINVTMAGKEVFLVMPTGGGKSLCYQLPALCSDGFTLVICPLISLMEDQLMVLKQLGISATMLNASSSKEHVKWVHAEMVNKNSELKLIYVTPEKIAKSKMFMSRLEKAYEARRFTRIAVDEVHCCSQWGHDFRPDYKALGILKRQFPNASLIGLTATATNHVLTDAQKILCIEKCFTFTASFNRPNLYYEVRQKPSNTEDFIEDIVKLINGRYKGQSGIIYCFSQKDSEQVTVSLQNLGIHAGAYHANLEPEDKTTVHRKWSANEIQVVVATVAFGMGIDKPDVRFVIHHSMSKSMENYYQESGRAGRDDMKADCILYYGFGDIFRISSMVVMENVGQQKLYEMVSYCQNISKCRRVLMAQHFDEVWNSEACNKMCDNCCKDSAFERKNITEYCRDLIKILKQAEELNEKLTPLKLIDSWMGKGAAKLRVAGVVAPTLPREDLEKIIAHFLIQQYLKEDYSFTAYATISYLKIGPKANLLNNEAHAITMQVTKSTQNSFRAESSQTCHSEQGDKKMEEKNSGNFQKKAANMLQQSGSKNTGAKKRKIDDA
DNA repair nuclease/redox regulator APEX1 (Homo sapiens), sequence (P27695 whole entry, looked up): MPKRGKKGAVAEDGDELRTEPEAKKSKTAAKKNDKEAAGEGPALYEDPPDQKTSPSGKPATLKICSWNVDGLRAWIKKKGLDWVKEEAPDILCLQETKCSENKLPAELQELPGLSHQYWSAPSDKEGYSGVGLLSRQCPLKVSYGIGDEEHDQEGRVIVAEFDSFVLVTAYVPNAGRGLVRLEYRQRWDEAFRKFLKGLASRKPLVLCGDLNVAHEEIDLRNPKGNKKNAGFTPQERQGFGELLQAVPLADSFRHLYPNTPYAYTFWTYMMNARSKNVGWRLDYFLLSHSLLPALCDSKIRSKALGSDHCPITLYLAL
Ferritin light chain (Equus caballus), sequence (P02791 2-175 limits assumed): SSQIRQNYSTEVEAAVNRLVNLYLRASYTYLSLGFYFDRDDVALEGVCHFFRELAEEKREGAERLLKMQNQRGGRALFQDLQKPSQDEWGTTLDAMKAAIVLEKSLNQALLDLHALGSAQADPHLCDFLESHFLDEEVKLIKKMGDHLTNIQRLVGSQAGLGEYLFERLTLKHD
RecQ-like DNA helicase BLM (Homo sapiens), sequence (P54132 whole entry, looked up): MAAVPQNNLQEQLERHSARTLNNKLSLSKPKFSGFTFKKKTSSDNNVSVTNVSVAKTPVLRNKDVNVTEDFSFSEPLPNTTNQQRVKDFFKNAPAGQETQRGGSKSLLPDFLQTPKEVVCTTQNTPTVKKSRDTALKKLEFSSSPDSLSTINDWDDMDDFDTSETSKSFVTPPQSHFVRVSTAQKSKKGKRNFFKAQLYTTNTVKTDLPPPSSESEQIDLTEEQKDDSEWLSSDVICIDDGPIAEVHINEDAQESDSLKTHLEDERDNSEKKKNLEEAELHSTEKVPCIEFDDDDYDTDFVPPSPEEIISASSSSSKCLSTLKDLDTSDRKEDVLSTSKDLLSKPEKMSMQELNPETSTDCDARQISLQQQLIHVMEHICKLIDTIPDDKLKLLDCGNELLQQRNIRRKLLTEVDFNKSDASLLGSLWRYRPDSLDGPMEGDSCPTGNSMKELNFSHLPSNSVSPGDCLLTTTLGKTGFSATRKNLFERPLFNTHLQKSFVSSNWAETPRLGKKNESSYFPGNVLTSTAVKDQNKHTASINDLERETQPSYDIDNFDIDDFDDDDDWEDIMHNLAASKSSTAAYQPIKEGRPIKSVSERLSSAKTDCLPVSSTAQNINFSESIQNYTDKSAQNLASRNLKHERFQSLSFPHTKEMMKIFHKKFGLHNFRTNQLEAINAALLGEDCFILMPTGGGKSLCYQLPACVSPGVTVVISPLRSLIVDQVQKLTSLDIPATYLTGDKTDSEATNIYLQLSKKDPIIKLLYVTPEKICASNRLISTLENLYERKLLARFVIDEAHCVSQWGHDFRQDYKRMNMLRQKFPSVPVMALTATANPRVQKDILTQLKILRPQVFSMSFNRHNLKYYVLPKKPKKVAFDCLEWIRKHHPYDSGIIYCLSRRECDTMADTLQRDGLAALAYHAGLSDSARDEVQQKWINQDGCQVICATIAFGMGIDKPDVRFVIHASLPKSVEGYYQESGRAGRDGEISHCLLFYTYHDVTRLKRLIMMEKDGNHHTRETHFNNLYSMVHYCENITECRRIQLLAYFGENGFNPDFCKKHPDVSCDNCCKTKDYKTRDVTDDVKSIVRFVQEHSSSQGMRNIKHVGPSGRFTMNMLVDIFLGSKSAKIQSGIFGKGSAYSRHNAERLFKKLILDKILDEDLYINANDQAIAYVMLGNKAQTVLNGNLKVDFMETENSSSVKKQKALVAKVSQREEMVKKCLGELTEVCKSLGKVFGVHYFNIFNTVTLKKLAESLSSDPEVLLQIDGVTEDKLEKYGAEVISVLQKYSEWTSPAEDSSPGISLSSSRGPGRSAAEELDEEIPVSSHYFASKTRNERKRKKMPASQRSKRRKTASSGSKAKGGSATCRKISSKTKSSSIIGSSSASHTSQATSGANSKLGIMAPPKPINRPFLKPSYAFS

Turning to `O=C1CC[C@@]2(O)C3Cc4ccc(O)c5c4C2(CCN3CC2CC2)[C@H]1O5` (stereo partly drawn), the Potency result in assay [1], in assay [2], in assay [3], in assay [4], in assay [5] and in [6] was “inactive” throughout. Moreover, the Potency entry in assay [10], in assay [11] and in assay [12] was “inactive” each time. In assay [7], the Potency is 10 µM (active). The result in [8] and in [9] was inactive.
Take `ClCC1CO1` (stereo not drawn): the compound was classed as inactive in assay [13].
On to `NC(=O)c1cc(N2CC2)c([N+](=O)[O-])cc1[N+](=O)[O-]`, for which the Potency result in assay [1], in assay [2], in [3], in assay [4], in [14] and in [15] was “inactive” throughout. The Potency result in assay [6], in assay [16], in assay [10], in [11] and in assay [12] was “inactive” in each case. Besides, the call in assay [9] was inactive.
As for `C/C(O)=C(\C#N)C(=O)Nc1cc(Br)ccc1Br`, the Potency result in assay [1], in [4], in assay [5], in [14], in [15] and in assay [6] was “inactive” each time. Also, the Potency entry in assay [7], in [16], in assay [10], in [11] and in assay [12] was “inactive” each time. Further, the compound was classed as inactive in assay [8] and in assay [9].
In the case of `CNC(=O)OCC[N+](C)(C)C`, the Potency entry in assay [2], in [3], in assay [4], in assay [5], in [14] and in [6] was “inactive” each time. The Potency entry in [7], in assay [16], in assay [10] and in assay [17] was “inactive” in each case. Also, the compound was classed as inactive in assay [9].
`CCn1cnc2c(Nc3cccc(Cl)c3)nc(N[C@@H]3CCCC[C@@H]3N)nc21`: the Potency entry in [2], in assay [3], in [10] and in [17] was “inactive” in each case. For the same compound, the Potency in [4] was 3.16 µM (active); in [5], 3.98 µM (active); in [14] it was 2.82 µM (active); in [15], 7.94 µM (active); in assay [6], 11.2 µM (active); in assay [7], 2.82 µM (active). The Potency in assay [16] is 8.91 µM (active); in [12], 18.5 µM (active). In addition, the outcome in assay [9] was inactive.
Take `CCCCCCCCOC(=O)c1ccccc1C(=O)OCCCCCCCC`: the compound was classed as inactive in [13].
Regarding `CC(C)(O)[C@@H]1C2OC(=O)[C@@H]1[C@]1(O)C[C@H]3O[C@]34C(=O)O[C@H]2[C@]14C` (tested in a mixture with another compound), the Potency entry in assay [11] and in [12] was “inactive” throughout.
Regarding `CCOC(=O)c1ccccc1C(=O)OCC`, the result in assay [13] was inactive.
Same read-out and setting: to `C=CCN=C=S` belongs “inactive”.
As for `C[N+]1(C)CCc2cc3c(cc2[C@H]1[C@@H]1OC(=O)c2c1ccc1c2OCO1)OCO3`, the Potency entry in assay [11] and in [12] was “inactive” each time.
On to `C[C@H](N)Cc1cccc(C(F)(F)F)c1`, for which the Potency entry in assay [11] and in assay [12] was “inactive” in each case.
In the case of `CCNC(=O)[C@H]1O[C@@H](n2cnc3c(N)ncnc32)[C@H](O)[C@@H]1O`, the Potency result in assay [11] and in assay [12] was “inactive” in each case.
`CC(=O)OCC1=C(C(=O)O)N2C(=O)[C@@H](NC(=O)CCC[C@@H](N)C(=O)O)[C@H]2SC1`: the Potency entry in [11] and in [12] was “inactive” in each case.
In the case of `Oc1cc(Cl)c(Cl)cc1Cl`, in assay [13], the compound was called inactive.
For the compound `CCN1C[C@@]2(COC)C3[C@@H](OC)C4[C@@H]1C3([C@@H]1C[C@]3(O)[C@H](OC(=O)c5ccccc5)[C@@H]1[C@]4(OC(C)=O)[C@@H](O)[C@@H]3OC)[C@H](OC)C[C@H]2O`, the Potency result in [11] and in assay [12] was “inactive” in each case.
`C=CCN(C1=NCCN1)c1c(Cl)cccc1Cl`: the Potency result in [11] and in assay [12] was “inactive” throughout.
Regarding `ClC=C(Cl)Cl`, in [13], the result was inactive.
The same measure, in the same setting: to `O=Cc1ccco1` belongs “inactive”.
Consider `CN1CC[C@@]2(C)c3cc(OC(=O)Nc4ccccc4)ccc3N(C)[C@@H]12`, for which the Potency entry in assay [11] and in assay [12] was “inactive” throughout.
On to `N#CCCN`, for which the Potency entry in [11] and in [12] was “inactive” throughout.
Turning to `O=C(O)C(Cl)(Cl)Cl`, in assay [13], the result was inactive.
Still for that read-out and setting: the same measure for `CCCCCl`: “inactive”.
For the compound `CCCC[N+]1(C)C2CC(OC(=O)[C@H](CO)c3ccccc3)CC1C1OC12` (stereo partly drawn), the Potency entry in assay [11] and in assay [12] was “inactive” throughout.
As for `O=[N+]([O-])/C=C/c1ccc2c(c1)OCO2`, the Potency entry in [12] was “inactive”.
Consider `ClC(Cl)(Cl)Cl`, for which, in [13], the compound was called inactive.
On to `N[C@@H](Cn1ccc(=O)[nH]c1=O)C(=O)O`, for which the Potency result in assay [11] and in assay [12] was “inactive” each time.
`N=C(N)c1ccc(CS(=O)(=O)F)cc1`: the Potency entry in assay [11] and in assay [12] was “inactive” each time.
On to `COc1ccc2c(c1)c(CCN1CCOCC1)c(C)n2C(=O)c1cccc(Cl)c1Cl`, for which the Potency entry in assay [11] and in assay [12] was “inactive” each time.
Turning to `CCCN1CCc2cccc3c2[C@H]1Cc1ccc(O)c(O)c1-3`, the Potency entry in assay [11] and in [12] was “inactive” each time.
Take `Cc1cc([C@@H]2CCCN2C)on1`: the Potency result in [11] and in [12] was “inactive” each time.
In the case of `C[C@H]1CCC[C@H](O)CCCCCc2cc(O)cc(O)c2C(=O)O1`, in [13], the outcome was inactive.
In the case of `C[C@@H]1O[C@@H](O[C@H]2C[C@@H](O)[C@]3(CO)[C@@H]4C(CC[C@]3(O)C2)[C@@]2(O)CC[C@H]([C@@H]3COC(=O)C3)[C@@]2(C)C[C@H]4O)[C@H](O)[C@H](O)[C@H]1O` (stereo partly drawn), the Potency result in assay [11] and in assay [12] was “inactive” each time.
As for `Clc1ccccc1Cl`, in [13], the call was inactive.
For `CC(C)[C@@]1(NC(=O)[C@@H]2C[C@@H]3c4cccc5[nH]cc(c45)C[C@H]3N(C)C2)O[C@@]2(O)[C@@H]3CCCN3C(=O)[C@H](Cc3ccccc3)N2C1=O`, the Potency entry in assay [11] and in assay [12] was “inactive” each time.
As to `COc1ccc2c(c1O)-c1cccc3c1[C@@H](C2)N(C)CC3`, the Potency entry in assay [11] and in assay [12] was “inactive” each time.
`CC(C)Nc1ccc(Nc2ccccc2)cc1`: in assay [13], the call was inactive.
Still for that read-out and setting: to `C[C@]12CCC(=O)C[C@@H]1CC[C@@H]1[C@@H]2CC[C@]2(C)[C@@H](O)CC[C@@H]12` belongs “inactive”.
As for `CCCN1CCC[C@@H](c2cccc(O)c2)C1`, the Potency result in [11] and in assay [12] was “inactive” in each case.
With `C=CCN1CCc2cccc3c2[C@H]1Cc1ccc(O)c(O)c1-3`, the Potency result in [11] and in [12] was “inactive” each time.
Regarding `N#C/C(=C/c1ccc(O)c(O)c1)C(N)=S`, the Potency result in assay [11] and in assay [12] was “inactive” in each case.
